This is an account of results in PubChem BioAssay AID686979 (National Center for Advancing Translational Sciences (NCATS), 2013).

Among all 420,000 compounds or so, about 50,000 (12%) were called active. Another 26% or so got no clear call; they are omitted. This is one part of a sample in which actives are shown more often than they occur. A number with no mark means an inactive call. Calls come from the whole dose curve; as a rule, active = well fitted inhibition curve with a large enough effect; inconclusive = small, poorly fitted or top-dose-only effect; inactive = flat fitted curve, though single readings scatter.
% is set by controls: 0 for no effect and ±100 for the full control effect; potency is the fitted concentration of half-maximal effect.

The nature of the assay: qHTS for Inhibitors of human tyrosyl-DNA phosphodiesterase 1 (TDP1): qHTS in cells in presence of CPT. Note: nearly all actives have a fitted effect of over 55% in size. As to conditions: chicken DT40 Tdp1-/-;hTDP1 cells + 20 nM CPT, ATP luminescence, 48 h; series mostly up to 46.2 µM; activity change, negative = growth inhibition: at the top concentration. In short, it runs like this: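 Chicken DT40 Tdp1-/- cells complemented with human TDP1, 400 cells/well, exposed to compounds plus 20 nM camptothecin for at least 48 h at 37 C; viability read as ATP content by CellTiter-Glo luminescence.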
Consider `CCOC(=O)C1CCN(Cc2nnc(-c3cccc(Br)c3)o2)CC1`, for which the “activity change, negative = growth inhibition” value is -15.7%.
On to `COCCCn1c(C(=O)NC2CCCCC2)cc2c(=O)n3cccc(C)c3nc21`, for which the Potency is 18.4 µM (active).
Turning to `CN(CC(=O)NCCc1ccccc1)S(=O)(=O)c1cnc[nH]1`, the “activity change, negative = growth inhibition” value was -3.81%.
Turning to `Cn1c(SCc2ccc(F)cc2)nnc1-c1ccncc1`, the “activity change, negative = growth inhibition” value was -10.9%.
`CCCCc1nc(NCCN)c(C#N)c2c1CSC(C)(C)C2`: the Potency was 20.6 µM (active).
On to `CCOc1ccccc1-n1c(SCC(=O)NCc2ccco2)nnc1-c1ccncc1`, for which the “activity change, negative = growth inhibition” value was -3.89%.
Regarding `O=C(O)CC/C(=C\c1cc2c(cc1Br)OCO2)c1nc2ccccc2s1`, the “activity change, negative = growth inhibition” value was 3.75%.
On the same count and under the same terms, the same measure for `O=C(N1CCCC1)C12CC3CC(C1)CC(C(=O)N1CCCC1)(C3)C2`: 0.242%.
The same measure, in the same setting: the same measure for `CCc1nc(SCC(=O)Nc2ccccc2OC)n[nH]1`: 0.57%.
`CCOc1ncccc1C(=O)NCCc1ccc(OC)cc1`: the Potency is 18.4 µM (active).
For the molecule `CCCc1nc(SCC(=O)N2CCCC2)c2c(=O)n(C)c(=O)n(C)c2n1`, the “activity change, negative = growth inhibition” value was -6.82%.
As for `O=C(Cc1c[nH]c2ccccc12)N/N=C/c1cccc(F)c1`, the “activity change, negative = growth inhibition” value was -2.53%.
Same read-out and setting: the same measure for `O=C(CSCc1c(Cl)cccc1Cl)NN1C(=O)c2ccccc2C1=O`: -19.9%.
Consider `CNC(=S)N/N=C/c1cn(Cc2ccc(C)cc2)c2ccccc12`, for which the Potency is 18.4 µM (active).
On the same count and under the same terms, the result for `COc1ccccc1OCCNC(=O)CCNC(=O)c1ccccc1Cl` reads “inactive”; that for `N#Cc1ccc(OCC(=O)Nc2nc(-c3ccccn3)cs2)cc1`, 1.64 µM (active).
On to `O=C1C(Cl)=C(N2CCOCC2)C(=O)N1c1ccccc1`, for which the “activity change, negative = growth inhibition” value is -20.8%.
The same measure, in the same setting: the result for `CCOC(=O)CNC(=O)CSc1ncccc1-c1nc2ccccc2[nH]1` reads 10.4%; that for `COc1ccccc1C1=CC(=O)C[C@H](c2ccc(F)cc2)C1`, -29.5%; that for `N#CCCC(C#N)(c1cccnc1)N1CCOCC1` (centres undefined), 2.23%.
Still for that read-out and setting: the same measure for `COCCn1c(SCC(=O)Nc2nc(C)cs2)nnc1C(C)C`: -14.4%; for `C[C@H]1CN([C@@H](C)CO)S(=O)(=O)c2ccc(Br)cc2O[C@H]1CN(C)C(=O)c1cnccn1`: -9.71%; for `CCOc1ccc(Cn2nnc(C(=O)NCc3ccccc3)c2N)cc1`: 25%.
In the case of `CC(NC(=O)c1ccccc1SCC(=O)N1CCCC1)c1ccccc1` (centres undefined), the “activity change, negative = growth inhibition” value was -7.91%.
As for `O=c1n(Cc2cccc(C(F)(F)F)c2)c2ccccc2c2nc(-c3ccccc3)nn12`, the Potency is 23.1 µM (active).
With `COc1ccc(CCNC(=O)CN2C(=O)CCSc3ccccc32)c(OC)c1`, the “activity change, negative = growth inhibition” value is 28.7%.
`CC1CC(C)CN(CCCNC(=O)Cn2ncc3c([nH]c4ccccc43)c2=O)C1` (centres undefined): the “activity change, negative = growth inhibition” value was 0.742%.
On to `CCc1nc2c(OCC(N)=O)cccn2c1N(C)C(=O)c1ccc(OC)cc1`, for which the “activity change, negative = growth inhibition” value was -52.9%.
For the molecule `O=C(c1ccncc1)c1ccc([N+](=O)[O-])cc1`, the Potency entry is “inactive”.
For `COc1ccc(C(C)NC(=S)NC2CCCCC2)cc1OC` (centres undefined), the “activity change, negative = growth inhibition” value is -15.6%.
Still for that read-out and setting: the result for `S=c1[nH]c(-c2cccs2)cn1-c1ccccc1` reads -5.38%; that for `O=C(CSc1nnc(-c2ccncc2)n1-c1ccc(Cl)cc1)Nc1ccc(C(=O)O)cc1`, -4.12%.
For `O=C(c1cccs1)N(C(=O)c1cccs1)c1ccccn1`, the “activity change, negative = growth inhibition” value is 2.25%.
As to `CSCC(NS(=O)(=O)c1ccc(C)cc1)C(=O)O` (centres undefined), the “activity change, negative = growth inhibition” value was 10.7%.
As for `O=C(NNC(=O)C(O)c1ccccc1)NC1CCCCC1` (centres undefined), the “activity change, negative = growth inhibition” value was -10.7%.
As to `COc1cc(NC(=O)NCC2CCN(Cc3ccc(C)cc3)CC2)cc(OC)c1OC`, the “activity change, negative = growth inhibition” value is -8.33%.
As for `COc1ccc(CCNC(=O)c2ccc(CSCc3ccc(C)cc3)o2)cc1OC`, the Potency is 14.6 µM (active).
For `Cc1ccc(Cn2c(C)c3cnn(CC(=O)NCCN4CCOCC4)c(=O)c3c2C)cc1`, the “activity change, negative = growth inhibition” value was -2.81%.
Regarding `COc1cc(C2C3C(=O)N(c4ccccc4)C(=O)C3ON2c2ccccc2)ccc1O` (centres undefined), the “activity change, negative = growth inhibition” value was -15.5%.
Same read-out and setting: the result for `CC(C)(C)C(=O)c1c(N)[nH]c(C(=O)c2ccccc2)c1-c1ccc(F)cc1` reads -29.4%.
As for `CC1(C)C2CCC13CS(=O)(=O)NC3C2` (centres undefined), the “activity change, negative = growth inhibition” value is -17.6%.
Consider `Cc1ccccc1CNC(=O)Cn1c(C)c2cnn(-c3ccccc3)c(=O)c2c1C`, for which the “activity change, negative = growth inhibition” value is -0.956%.
As for `CCc1ccc2c(c1)NC(=O)C2(C)Cc1ccc(OC(F)(F)F)cc1` (centres undefined), the Potency is 20.6 µM (active).
As for `Cc1ccc(-n2ncc3c(=O)n(-c4ccc(C)c(C)c4)c(-c4ccco4)nc32)cc1`, the Potency was 18.4 µM (active).
For the molecule `CCOC(=O)c1c(S(=O)(=O)N2CCC(C(=O)NCc3ccccc3OC)CC2)c(C)n(C)c1C`, the “activity change, negative = growth inhibition” value is -1.17%.
As for `CC(C)(C)NC(=O)NC(=O)COC(=O)CCC1CCCCC1`, the “activity change, negative = growth inhibition” value was -24.2%.
For `C=CCC[C@@H](Cc1ccc(F)cc1)C(=O)O[C@H](CNC(=O)[C@H](CC=C)CC(=O)N(CCO)Cc1ccccc1)c1ccccc1`, the Potency is 18.4 µM (active).
As to `Cc1nn(CC(=O)NC2CCCCC2)c(=O)c2cccn12`, the “activity change, negative = growth inhibition” value was 14.8%.
Regarding `CC(=O)c1ccc(N2CCN(CC(=O)Nc3ccccc3N3CCOCC3)CC2)cc1`, the Potency is 14.6 µM (active).
